Results filed as inconclusive are left out. The source made the active and inactive calls.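 Rule for the calls, unless noted: active = growth inhibition above 25% in both replicates, a cutoff set 3 SD above the mean; inconclusive = above 25% in only one replicate; inactive = the rest.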

Experiment [1] in a line: reducers of endogenous Her2 protein level, primary screen, SKBR3 breast tumor cells, AlphaScreen, ATP viability (AID 461;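 active = Her2 level under about 52% in both replicate screens, with viability over 70% of control, limit read from the data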;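 for Her2 level: lower value means less Her2 protein in the cells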;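 for viability: percent of carrier control wells set as 100% viability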). The conditions noted are these: 18-24 h, measured here: SKBR3 viability, ATP luminescence, at 10 µM. (In general: In Alpha technology, singlet oxygen from a donor bead excites a nearby acceptor bead.)
In experiment [2] the target is Receptor tyrosine-protein kinase erbB-2 (Homo sapiens) (UniProt P04626). The experiment is described as above. The conditions noted are these: 18-24 h, at 10 µM, stronger effect = lower value.
The nature of experiment [3]: SK-BR-3 cell growth inhibitors, pilot screen, 24 h, human (AID 572;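 active = viability at or below 10% of carrier control in both of two separate runs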;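 note: compound exposure lasted between 18 and 24 h rather than exactly 24 h; 100% = carrier-treated control wells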). The conditions noted are these: SK-BR-3 viability, CellTiter-Glo luminescence, at 10 µM, stronger effect = lower value. Background: ATP-based viability assays read luminescence as a measure of living cells.
Experiment [4] is described as follows: HUVEC growth inhibition – cell-based, human, primary screen (AID 575;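 active = viability at or below 30% in both replicate assays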;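 note: 100% = median of untreated cell wells with 0.1% DMSO on each plate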). The conditions noted are these: HUVEC proliferation, CellTiter-Glo luminescence, 72 h; at 10 µM; stronger effect = lower value.
Experiment [5] in a line: growth inhibitors of H69AR lung tumor, primary screen, human, duplicate replicates (AID 580;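 active = viability at or under a set limit in both replicates, limit being median viability minus 3 SD, cut at about 48% in these data, passing the limit was not always enough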;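 note: 100% = mean luminescence of untreated wells and 0% = no signal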). The conditions noted are these: H69AR lung tumor cells viability, ATP luminescence, 72 h; at 10 µM; stronger effect = lower value.
Experiment [6] can be described thus: reversal of MRP1-mediated doxorubicin resistance, pilot screen, H69AR cells, doxorubicin co-treatment (AID 601;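 active = viability loss from added drug above about 55%, and viability with drug at most 40%, in both replicates, limit read from the data, passing the limit was not always enough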). To be noted: CellTiter-Glo, 72 h, at 10 µM; for differential viability (reversal): stronger effect = higher value.
Experiment [7] in a line: 384-well plate pilot, post-Golgi transport modulator project, inhibition of yeast transport mutant growth (AID 636; in the data active = inhibition above about 31%). To be noted: absorbance 615 nm, about 18 h, stronger effect = higher value.
Experiment [8] in a line: growth suppression of yeast trafficking mutant, preliminary HTS, modulators of trafficking downstream of Golgi apparatus project, 1536-format plate, OD 615 nm (AID 637; in the data active = inhibition above about 30%). The conditions noted are these: yeast transport mutant growth, absorbance 615 nm, 18 h; stronger effect = higher value.
Experiment [9] can be described thus: OD615 S. cerevisiae growth inhibition, permissive medium, pilot counter-assay, permissive growth control for S. cerevisiae lifespan shortening project (AID 705). To be noted: OD615, 24 h, at 10 µM, stronger effect = higher value.
Experiment [10] can be described thus: Restrictive medium S. cerevisiae growth inhibition, OD615, pilot screen of yeast lifespan reduction project, restrictive growth control (AID 706;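 active = growth inhibition above a set limit, 3 SD over mean compound inhibition, in both replicates, cut at about 43% in these data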;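 note: modified DeaD lifespan yeast strain shifted to restrictive glucose medium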). To be noted: OD615, 48 h, at 10 µM, stronger effect = higher value.
The nature of experiment [11]: viability gain of MRP-1-high H69AR cells under doxorubicin, pilot screen, MRP-1 activator project, CellTiter-Glo, duplicate (AID 807;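 active = viability increase at or above a cutoff of the median across tested compounds plus 3 SD, cut at about 8.5% in these data, passing the limit was not always enough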;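 note: compound pretreatment 18-22 h then 72 h combined with doxorubicin; 0% = doxorubicin alone and 100% = vehicle without doxorubicin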). The conditions noted are these: H69AR viability with doxorubicin, CellTiter-Glo luminescence; at 10 µM; stronger effect = higher value.
Experiment [12] can be described thus: growth suppression of beta-catenin knockout HCT116, pilot screen, human colon tumor cells (AID 823;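 active = cell viability at or below a set limit in both duplicate runs, the limit being the all-compound median minus 4 SD, cut at about 23% in these data, passing the limit was not always enough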;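 note: 0% = wells killed by 20 µM Hyamine and 100% = untreated DMSO cell wells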). The conditions noted are these: CellTiter-Glo, 60 h, at 10 µM, stronger effect = lower value.
The nature of experiment [13]: growth suppression of PTEN-deleted HCT116, pilot screen, cell-based, HCT116 clonal line, CellTiter-Glo (AID 824;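 active = viability at or below 27.92% in each of two runs, the all-compound median minus 4 SD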;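 note: 0% = 20 µM Hyamine control and 100% = vehicle cell control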). To be noted: 60 h, at 10 µM, stronger effect = lower value.
A short description of experiment [14]: inhibitors of the yeast RAM network, pilot screen, dse1pr::URA3 reporter, 5-FOA selection (AID 869;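 active = inhibition over a set limit, the all-compound mean plus 3 SD, in both replicate runs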;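 note: 0% = DMSO wells with no growth and 100% = 10 µM 1-NA-PP1 with full growth; RAM network block rescues cells from 5-FOA so hits raise OD615 growth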). To be noted: S. cerevisiae dse1pr::URA3 5-FOA growth, OD615, 2 d; at 10 µM; stronger effect = higher value; strain carries analog-sensitive mutant Cbk1 kinase.
A short description of experiment [15]: RAM signaling pathway blockade in yeast – S. cerevisiae, Pdr1DBD-CYC8 efflux-inhibited sensitized strain, primary screen (AID 1298;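 active = RAM network inhibition above 8.4% in each of two replicates, 3 SD over the compound average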;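 note: 0% = DMSO untreated cells without growth and 100% = 10 µM 1-NA-PP1 full growth; higher means more yeast growth rescued from 5-FOA killing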). The conditions noted are these: S. cerevisiae cbk1-as DSE1-URA3 strain, 5-FOA growth OD615, 2 d; at 50 µM; stronger effect = higher value.
Setting [16] is: H69AR cells + 2 uM doxorubicin, measured here: viability with 2 uM doxorubicin, stronger effect = lower value.
Where [17] appears, read: H69AR cells, compound alone cytotoxicity.

Receptor tyrosine-protein kinase erbB-2 (Homo sapiens), sequence (P04626 whole entry, looked up): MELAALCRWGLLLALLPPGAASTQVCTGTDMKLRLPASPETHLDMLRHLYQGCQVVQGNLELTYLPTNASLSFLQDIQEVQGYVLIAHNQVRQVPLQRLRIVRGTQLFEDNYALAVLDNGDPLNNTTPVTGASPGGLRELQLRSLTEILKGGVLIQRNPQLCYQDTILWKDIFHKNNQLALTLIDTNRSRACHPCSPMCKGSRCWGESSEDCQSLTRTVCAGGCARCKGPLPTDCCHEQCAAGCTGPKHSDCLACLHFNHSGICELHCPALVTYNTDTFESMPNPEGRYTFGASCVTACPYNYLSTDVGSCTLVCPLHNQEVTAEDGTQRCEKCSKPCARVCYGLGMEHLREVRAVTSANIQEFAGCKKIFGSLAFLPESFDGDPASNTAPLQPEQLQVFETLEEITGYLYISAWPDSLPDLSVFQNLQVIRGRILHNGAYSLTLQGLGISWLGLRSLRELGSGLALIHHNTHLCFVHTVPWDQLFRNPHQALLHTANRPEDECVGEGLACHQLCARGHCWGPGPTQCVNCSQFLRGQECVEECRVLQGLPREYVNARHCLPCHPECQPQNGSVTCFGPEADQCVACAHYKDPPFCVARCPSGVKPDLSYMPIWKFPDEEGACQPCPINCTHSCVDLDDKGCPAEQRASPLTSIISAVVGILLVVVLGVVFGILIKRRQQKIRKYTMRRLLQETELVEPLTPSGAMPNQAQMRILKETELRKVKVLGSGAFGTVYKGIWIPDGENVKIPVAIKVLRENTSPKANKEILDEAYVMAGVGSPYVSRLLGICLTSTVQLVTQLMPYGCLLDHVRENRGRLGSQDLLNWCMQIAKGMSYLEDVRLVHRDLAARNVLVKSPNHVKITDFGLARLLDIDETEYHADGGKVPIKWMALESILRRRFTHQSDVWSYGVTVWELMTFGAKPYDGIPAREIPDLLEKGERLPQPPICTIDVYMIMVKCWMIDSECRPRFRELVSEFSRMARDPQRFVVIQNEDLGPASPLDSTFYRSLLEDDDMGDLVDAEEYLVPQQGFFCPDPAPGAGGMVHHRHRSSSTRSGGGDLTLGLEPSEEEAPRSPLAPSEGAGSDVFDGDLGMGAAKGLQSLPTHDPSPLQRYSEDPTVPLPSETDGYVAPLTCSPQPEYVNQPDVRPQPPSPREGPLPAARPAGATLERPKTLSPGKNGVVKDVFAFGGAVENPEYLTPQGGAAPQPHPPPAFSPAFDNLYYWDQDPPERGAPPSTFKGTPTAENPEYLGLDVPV

In the case of `CCCc1cc(C(=O)Nc2ccccc2SC)no1`, the viability in experiment [1] was 86%; in experiment [3] it was 86% (inactive); in experiment [4] it was 104% (inactive); in [5], 81.1% (inactive); in experiment [6] (setting [16]), 84.4%; in experiment [6] (setting [17]) it was 81.1%. The viability was 100% (inactive) in experiment [12] and 93.4% (inactive) in experiment [13]. Besides, in [2], the Her2 level was 90.5% (inactive). Moreover, in experiment [6] (H69AR cells + 2 uM doxorubicin), the differential viability (reversal) was -3.34% (inactive). In addition, the inhibition was 0.9% (inactive) in experiment [7], 5.67% (inactive) in experiment [8] and 0.2% (inactive) in experiment [14]. The growth inhibition is -11.4% (inactive) in [9] and -21.2% (inactive) in experiment [10]. Also, the viability increase in [11] was -3.07% (inactive). Besides, the RAM network inhibition in experiment [15] was 1.56% (inactive).

As for `CCN(CC)C(=O)COc1ccc2oc(C)c(C(=O)OC(C)C)c2c1`, the viability is 83% in [1]; 83% (inactive) in experiment [3]; 91.4% (inactive) in experiment [4]; 74.1% (inactive) in [5]; 78.8% in [6] (setting [16]); 74.1% in [6] (setting [17]). Also, the figures for the viability in experiment [12] and in experiment [13] were 84.2% (inactive) and 84.8% (inactive), respectively. Further, the Her2 level in [2] was 104% (inactive). For the same compound, the differential viability (reversal) in [6] (H69AR cells + 2 uM doxorubicin) was -4.69% (inactive). Besides, the figures for the inhibition in experiment [7], in experiment [8] and in experiment [14] were -1.69% (inactive), -6% (inactive) and 1.08% (inactive), respectively. The values for the growth inhibition in experiment [9] and in experiment [10] were -11.4% (inactive) and -9.19% (inactive), respectively. Besides, the viability increase in experiment [11] was -6.09% (inactive). For the same compound, the RAM network inhibition in experiment [15] is 7.42% (inactive).

On to `COc1ccc(CNc2oc(-c3ccccc3)nc2C#N)cc1`, for which the viability in experiment [1] is 88.5%; in [3], 88.5% (inactive); in experiment [4], 69.7% (inactive); in [5], 103% (inactive); in [6] (setting [16]), 102%; in [6] (setting [17]), 103%. The viability in experiment [12] is 98.8% (inactive); in [13], 98.6% (inactive). Moreover, the Her2 level in experiment [2] was 83.5% (inactive). The differential viability (reversal) in [6] (H69AR cells + 2 uM doxorubicin) was 0.495% (inactive). Besides, the results for the inhibition in experiment [7], in experiment [8] and in experiment [14] were 4.27% (inactive), -4.92% (inactive) and 0.335% (inactive), respectively. In addition, the growth inhibition in experiment [9] was 0.305% (inactive); in [10], 12.3% (inactive). In experiment [11], the viability increase was 2.09% (inactive). For the same compound, the RAM network inhibition in experiment [15] was 4.07% (inactive).

As to `CC1CCc2nn(CC(=O)NCc3ccc4c(c3)OCO4)cc2C1` (stereo not given), the viability in [1] was 86.5%; in [3], 86.5% (inactive); in experiment [4] it was 90.7% (inactive); in experiment [5] it was 100% (inactive); in [6] (setting [16]), 90.6%; in experiment [6] (setting [17]), 100%. Moreover, the viability in experiment [12] is 108% (inactive); in experiment [13], 94.5% (inactive). Also, the Her2 level in [2] is 88% (inactive). Further, in experiment [6] (H69AR cells + 2 uM doxorubicin), the differential viability (reversal) was 9.8% (inactive). The inhibition in experiment [7] is -2.93% (inactive); in [8], 2.79% (inactive); in [14], -0.525% (inactive). For the same compound, the growth inhibition in [9] is -0.315% (inactive); in experiment [10] it was -4.54% (inactive). For the same compound, in experiment [11], the viability increase was -0.84% (inactive). Besides, the RAM network inhibition in [15] was 1.68% (inactive).

`Cn1c(=O)cc(NCCc2ccccc2)[nH]c1=O`: the viability was 97% in experiment [1]; 97% (inactive) in experiment [3]; 50.3% (inactive) in experiment [4]; 42.9% (active) in [5]; 80.2% in experiment [6] (setting [16]); 42.9% in experiment [6] (setting [17]). The values for the viability in experiment [12] and in experiment [13] were 87.5% (inactive) and 88.3% (inactive), respectively. In addition, the Her2 level in experiment [2] was 93.5% (inactive). Moreover, the differential viability (reversal) in experiment [6] (H69AR cells + 2 uM doxorubicin) was -37.3% (inactive). Besides, the inhibition in experiment [7] was -1.82% (inactive); in experiment [8], -8.36% (inactive); in [14], 0.595% (inactive). The growth inhibition in experiment [9] was -9.86% (inactive); in experiment [10] it was 2.05% (inactive). Also, the viability increase in experiment [11] is -5.4% (inactive). The RAM network inhibition in experiment [15] was 3.06% (inactive).

As a reminder, the viability is a read-out of living cells in per cent, often relative to untreated cells. One may read the inhibition as the change of the read-out against control, counted positive when it falls.

(Values after PubChem BioAssay.)
